Screening results: PubChem, National Center for Advancing Translational Sciences (NCATS)
RE007 growth inh: less growth of the S. pombe RE007 Vpr strain; AID 651644; Potency, µM (highest dose often 92.2 µM), for the others: at the highest dose activity change, negative = less growth, usual class: inhibitors; hit rate 0.21% among 360,000; S. pombe RE007 Vpr strain, BacTiter-Glo ATP luminescence, 24 h; active = well fitted falling curve with a large enough effect; inconclusive = small, poorly fitted or top-dose-only effect; inactive = no such curve, though single readings can be large or run the other way; note: nearly all actives have a fitted effect of over 50% in size
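Fission yeast RE007 carrying one integrated HIV-1 vpr copy, seeded at OD 0.01 in PMG+AL medium with 23 nL pinned compound. Grown 24 h at 30 degrees; viability read by BacTiter-Glo luminescence after 5 min.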
Sm TGR inh: blocks Schistosoma mansoni thioredoxin glutathione reductase | Q962Y6 | purified TGR, DTNB reduction, TNB absorbance 405 nm | Potency, µM (titrated, usually from 114 µM), for inactives: at the top dose activity change, negative = inhibition, usual class: inhibitors | hit rate 3% among 360,000 | AID 485364; note: nearly all actives have a fitted effect of over 60% in size
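TGR 20 nM + NADPH 100 uM (dispensed conc.), cpd preinc 15 min RT; start with NADPH (500 uM addition) then DTNB (15 mM addition). Kinetic TNB absorbance, 405 nm filter. Four-parameter Hill fit across titration.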
LmPK inh: blocks Leishmania mexicana pyruvate kinase activity; purified LmPK, Kinase-Glo ATP luminescence, 1 h; Potency, µM (doses to about 57.5 µM), without a hit: at the top dose activity change, negative = inhibition, hits mostly inhibitors; hit rate 0.37% among 290,000; AID 1721
Target sequence (Q27686 whole entry, looked up): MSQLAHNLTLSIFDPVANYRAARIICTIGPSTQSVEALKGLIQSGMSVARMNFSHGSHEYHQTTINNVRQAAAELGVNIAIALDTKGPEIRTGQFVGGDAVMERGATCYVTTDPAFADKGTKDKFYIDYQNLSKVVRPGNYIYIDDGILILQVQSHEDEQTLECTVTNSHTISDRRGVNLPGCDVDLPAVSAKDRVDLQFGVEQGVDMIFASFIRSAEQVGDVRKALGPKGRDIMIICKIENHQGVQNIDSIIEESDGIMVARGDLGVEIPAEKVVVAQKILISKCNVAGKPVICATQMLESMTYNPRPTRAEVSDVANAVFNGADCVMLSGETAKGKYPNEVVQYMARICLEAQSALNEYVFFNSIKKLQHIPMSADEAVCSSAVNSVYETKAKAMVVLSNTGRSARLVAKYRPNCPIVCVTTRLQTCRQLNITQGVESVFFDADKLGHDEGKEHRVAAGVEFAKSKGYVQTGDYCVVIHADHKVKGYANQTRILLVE
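In 50 mM imidazole pH 7.2 with 7 mM MgCl2, LmPK (0.1 nM) turned over PEP (0.5 mM) and ADP (0.1 mM) for 1 h at room temperature. Luciferase read-out of ATP.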
Giardia FBPA inh-1: inhibitors of Giardia lamblia fructose-1,6-bisphosphate aldolase | hit rate 0.71% among 290,000 | purified Giardia FBPA | Potency, µM (series often up to 59.6 µM), inactives show top-dose activity, negative = inhibition, most hits filed as inhibitors; note: nearly all actives have a fitted effect of over 55% in size
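40 nM FBPA preincubated 10 min at RT with compound (up to 57.5 uM final), then substrate plus GAPDH/TPI/NAD/arsenate coupling and diaphorase/resazurin added. Fluorescence read after 20 min at RT, 525/598 nm.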
Tb PYK inh: inhibitors of Trypanosoma brucei pyruvate kinase. TbPYK enzyme, Kinase-Glo Plus ATP luminescence, 45 min. Potency, µM (doses to about 76.8 µM), for inactives: at the highest dose activity, negative = inhibition, hits mostly inhibitors. hit rate 0.12% among 410,000; note: nearly all actives have a fitted effect of over 50% in size
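Assay buffer: 50 mM TEA pH 7.2, 100 mM KCl, 10 mM MgCl2, 0.05% BSA, 0.01% Tween-20. Pyruvate kinase from T. brucei plus substrate met compound, then ADP (130 uM final). Luminescence was read post 45 min RT.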
Giardia growth: blocks growth of Giardia lamblia trophozoites; Giardia lamblia trophozoite growth inhibition; shares compounds with Giardia FBPA inh-1; Potency, µM (titrated, usually from 57.5 µM), inactives show at the top dose activity change, negative = inhibition, most hits filed as inhibitors; hit rate 5% among 1,500;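 note: trophozoites exposed to compound for 48 h at 37 °C; nearly all actives have a fitted effect of over 70% in size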
Mammalian tox: counter-screen for Giardia aldolase inhibitors: mammalian cell toxicity | shares compounds with Giardia FBPA inh-1 | mammalian cell viability counter-screen, qHTS | Potency, µM (doses to about 57.5 µM), without a hit: at the highest dose viability change, negative = toxicity, actives largely listed as inhibitors | hit rate 4% among 1,500;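 note: Chinese hamster ovary cells used as mammalian cytotoxicity surrogate; viability measured as cellular ATP by luminescence; compound exposure lasted 48 h before reading; nearly all actives have a fitted effect of over 60% in size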
Giardia FBPA inh-2: confirmation of Giardia fructose-bisphosphate aldolase inhibitors; shares compounds with Giardia FBPA inh-1; purified Giardia aldolase enzyme activity, qHTS; Potency, µM (highest dose often 57.5 µM), for the others: top-dose activity change, negative = inhibition, most hits filed as inhibitors; hit rate 5% among 1,500; note: nearly all actives have a fitted effect of over 45% in size
Rabbit FBPA inh: selectivity test for Giardia aldolase inhibitors: rabbit aldolase | shares compounds with Giardia FBPA inh-1 | Rabbit muscle FBPA enzyme inhibition, selectivity counter-screen | Potency, µM (highest dose often 57.5 µM), for the others: top-dose activity, negative = inhibition, hits mostly inhibitors | hit rate 4% among 1,500 | AID 2794; note: nearly all actives have a fitted effect of over 60% in size
GAPDH counter: counter-screen for Giardia aldolase inhibitors: GAPDH coupling enzyme. shares compounds with Giardia FBPA inh-1. GAPDH coupling enzyme counterscreen, biochemical, qHTS. hit rate 6% among 1,500. Potency, µM (series often up to 57.5 µM), inactives show at the highest dose activity change, negative = inhibition, hits mostly inhibitors; note: nearly all actives have a fitted effect of over 55% in size
* marks the source's active call; other numbers are inactive results; [ ] = dose if it differs, or a comment. An excerpt weighted towards active compounds, which were near 3.3% of everything screened. Unless noted, calls come from the whole dose curve; as a rule, active = well fitted curve in the direction sought with a large enough effect; inconclusive = small, poorly fitted or top-dose-only effect, or another doubt; inactive = no such curve, though single readings can be large; an effect the other way counts as inactive or inconclusive. % is set by controls: 0 for no effect and ±100 for the full control effect; potency is the fitted concentration of half-maximal effect.

`COC(=O)[C@]1(C)N[C@H](c2ccc(-c3cccc(Cl)c3)c(OC)c2)[C@@H]2C(=O)N(C)C(=O)[C@@H]21` gave RE007 growth inh 6% and Tb PYK inh -20%.
For CN(C)C(=S)SSC(=S)N(C)C the results were RE007 growth inh 3.2µM*, Sm TGR inh -33%, LmPK inh 1%, Giardia FBPA inh-1 40µM*, Tb PYK inh 4.5µM*, Giardia growth 14µM*, Mammalian tox 4.5µM*, Giardia FBPA inh-2 inconclusive, Rabbit FBPA inh inconclusive and GAPDH counter 40µM*.
`NC(CSSCC(N)C(=O)O)C(=O)O` (configuration not stated) gave Giardia FBPA inh-1 0% and Tb PYK inh 1%.
For Cc1ccc(C)c(S(=O)(=O)N2CCN(C(=O)CCC(=O)NCc3ccc(Cl)cc3)CC2)c1 the results were RE007 growth inh 22%, Sm TGR inh -1% and Tb PYK inh 4%.
Screening CCOC(=O)C1(C)CCCN(C(=O)c2ccc3ccccc3c2)C1 (configuration not stated) returned RE007 growth inh 12% and Tb PYK inh 7%.
CSc1ccc(CNc2ncc(-c3cccc([N+](=O)[O-])c3)n2C)cc1 was read as RE007 growth inh -11%, Sm TGR inh -16%, LmPK inh -5%, Giardia FBPA inh-1 20µM*, Tb PYK inh 1%, Giardia growth inconclusive, Mammalian tox -9%, Giardia FBPA inh-2 -3%, Rabbit FBPA inh -3% and GAPDH counter 7%.
Screening CC(C)N(C(=O)CSc1nnc(CSc2ncccn2)n1C)C(C)C returned RE007 growth inh -6%, Sm TGR inh 34%, LmPK inh -11%, Giardia FBPA inh-1 4% and Tb PYK inh 0%.
Screening CC(=O)c1cccc(NC(=S)N2CCc3ccccc32)c1 returned RE007 growth inh 19%, Sm TGR inh -1%, LmPK inh -8%, Giardia FBPA inh-1 25µM*, Tb PYK inh -5%, Giardia growth 27%, Mammalian tox 0%, Giardia FBPA inh-2 4%, Rabbit FBPA inh 1% and GAPDH counter 16%.
Screening O=C(N/N=C\c1ccccn1)c1ccccc1O returned RE007 growth inh -26%, Sm TGR inh -1%, LmPK inh -7%, Giardia FBPA inh-1 16µM*, Tb PYK inh 1%, Giardia growth -23%, Mammalian tox inconclusive, Giardia FBPA inh-2 -4%, Rabbit FBPA inh -4% and GAPDH counter -7%.
For CC(=O)Nc1ccc(S(=O)(=O)N2CCN(Cc3cccc([N+](=O)[O-])c3)CC2)cc1 the results were RE007 growth inh -26%, Sm TGR inh 0%, LmPK inh -1%, Giardia FBPA inh-1 18µM*, Tb PYK inh -10%, Giardia growth -1%, Mammalian tox -4%, Giardia FBPA inh-2 6%, Rabbit FBPA inh 8% and GAPDH counter 12%.
CC(C)(C)c1cc(C(=O)N/N=C/c2ccccn2)n[nH]1 was read as RE007 growth inh 4%, Sm TGR inh 1%, LmPK inh 0%, Giardia FBPA inh-1 16µM*, Tb PYK inh 8%, Giardia growth inconclusive, Mammalian tox 6%, Giardia FBPA inh-2 8%, Rabbit FBPA inh 5% and GAPDH counter -10%.
Screening Cc1cc(N/N=C(/CCC(=O)O)C(=O)O)nc2ccccc12 returned RE007 growth inh 5%, Sm TGR inh -14%, LmPK inh -6%, Giardia FBPA inh-1 16µM*, Tb PYK inh -5%, Giardia growth 6%[10.4 µM], Mammalian tox -4%, Giardia FBPA inh-2 -3%, Rabbit FBPA inh -21% and GAPDH counter inconclusive.
CC(C)NCC(O)c1ccc(O)c(O)c1 (configuration not stated) was read as RE007 growth inh -9%[18.4 µM], Sm TGR inh -36%, LmPK inh -18%, Giardia FBPA inh-1 11µM*, Tb PYK inh 4%, Giardia growth 15%, Mammalian tox 7%, Giardia FBPA inh-2 inconclusive, Rabbit FBPA inh inconclusive and GAPDH counter -23%.
Screening O=C(NCCCCNCCCNC(=O)c1ccccc1)c1ccccc1 returned RE007 growth inh 7% and Tb PYK inh -5%.
c1ccc(-c2cn3nc(-c4ccccc4)sc3n2)cc1 was read as RE007 growth inh 9% and Tb PYK inh -4%.
Screening COc1ccc(-n2c(SCC(=O)Nc3ccc(C(N)=O)cc3)nc3ccccc3c2=O)cc1OC returned RE007 growth inh -16%, Sm TGR inh -1%, LmPK inh 0%, Giardia FBPA inh-1 0% and Tb PYK inh -17%.
CC(=O)Nc1ccc2c(CSc3nncs3)cc(=O)oc2c1 was read as RE007 growth inh 3%, Sm TGR inh -4%, LmPK inh 5%, Giardia FBPA inh-1 -5% and Tb PYK inh 0%.
`CCOc1ccc(N=Nc2ccc(O)c3ncccc23)cc1` gave RE007 growth inh -8%, Sm TGR inh 1%, LmPK inh -6%, Giardia FBPA inh-1 -8%, Tb PYK inh -6%, Giardia growth 17%[38.3 µM], Mammalian tox -25%, Giardia FBPA inh-2 inconclusive, Rabbit FBPA inh -8% and GAPDH counter -22%.
`CCC(=O)Oc1ccc(C(=O)Nc2cccc(C(=O)c3ccccc3)c2)cc1` gave RE007 growth inh -15%, Sm TGR inh 17%, LmPK inh -16%, Giardia FBPA inh-1 1% and Tb PYK inh 0%.
CCNc1nc(NC(C)C)nc(NS(=O)(=O)c2ccc(C)cc2)n1 was read as RE007 growth inh 6%, Sm TGR inh 9%, LmPK inh -1%, Giardia FBPA inh-1 28µM*, Tb PYK inh 3%, Giardia growth -20%, Mammalian tox -2%, Giardia FBPA inh-2 inconclusive, Rabbit FBPA inh inconclusive and GAPDH counter 40µM*.
